The structures appear in SMILES notation. Among all 2,400 compounds or so, about 1,800 (75%) were called active.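 The calls were made as follows: active = inhibition above the primary screen limit, the mean inhibition of all tested compounds plus 3 SD (cut at about 25% in these data); inactive = the rest.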 So high a share suggests a set chosen from earlier hits. These entries were drawn from the full list.

This test concerns tRNA 2'-phosphotransferase TPT1 [Candida albicans SC5314]. Nature of the test: Candida albicans TPT1 inhibitors, confirmation, biochemical, fluorescence polarization, triplicate (AID 2149). The following applies: recombinant caTPT1, fluorescence polarization, RNase T1 coupled; at 5 µM; stronger effect = higher value.
The inhibition is the drop in the measured response relative to a control, in per cent. Turning to `CN=c1scc(-c2cc(OC)ccc2OC)n1/N=C/c1c(C)[nH]c2ccccc12`, the inhibition is 22.2% (inactive).
As for `Cc1ccc(-c2nn(-c3ccccc3)cc2/C=C2\SC(=S)N(CCCCCC(=O)O)C2=O)o1`, the figure is 68.6% (active); as for `Cc1ccc(S(=O)(=O)N(C)c2nc3ccccc3n3c(C(C)C)nnc23)cc1`, -0.34% (inactive).
In the case of `Cc1c(-c2ccccc2)cn2c1-c1ccc(C)n1CC2` it was 32.8% (active).
As for `O=C(CN1C(=O)c2ccccc2C1=O)NCc1ccc(C(=O)O)cc1`, the figure is 14.3% (inactive).
`COC(=O)c1[nH]c2cccc(C)c2c1NC(=O)CN1CCCc2ccccc21`: the inhibition was 19% (inactive).
In the case of `Cn1cccc1/C=C1\SC(=S)N(NC(=O)c2ccc(Cl)cc2)C1=O` it was 101% (active).
In the case of `Nc1c(C(=O)c2cccs2)sc2nsc(SCCN3CCCCC3)c12` it was 67.7% (active); in that of `Cc1c(C(=O)OC(C)C)sc(NC(=O)c2cccnc2)c1C#N`, 26% (active); in that of `CCOC(=O)C1=C(C)Nc2sc(C(=O)c3ccc(Br)cc3)c(N)c2C1c1ccc(C(=O)OC)cc1` (stereo not given), 29.3% (active).
In the case of `O=C1Nc2cc(C(=O)N3CCN(c4ccc(F)cc4)CC3)ccc2NC1CSCc1cccc(F)c1` (stereo not given) it was 112% (active).
Turning to `Cc1ccc2cc(/C=N/Nc3ccc(C(=O)O)cc3)c(Cl)nc2c1`, the inhibition was 35.9% (active).
In the case of `CCN1/C(=C\c2ccc3ccccc3[n+]2CC)Sc2cc(C)ccc21` it was 78.3% (active); in that of `Cc1ccc2[nH]c(=O)c(CN3CCCCC3)c(-c3ccccc3)c2c1`, 2.06% (inactive); in that of `CCOC(=O)/C(C#N)=C/c1ccc(N2CCCCC2)cc1`, 126% (active).
In the case of `Cc1ccc(C)c2[nH]c(=O)c(CCNC(=O)CC(C)C)cc12` it was 3.97% (inactive).
On to `COc1ccc(Cc2nc(-c3ccccn3)no2)cc1OC`, for which the inhibition was 8.13% (inactive).
In the case of `CN1/C(=C\C=C2\N=C(c3ccc(F)cc3)OC2=O)C(C)(C)c2ccccc21` it was 151% (active); in that of `Cc1sc2nc(COC(=O)C(NC(=O)c3ccc(Cl)cc3Cl)C(C)C)[nH]c(=O)c2c1C` (stereo not given), 55.1% (active); in that of `CN(C)CCCn1c(N)c(C#N)c2nc(C#N)c(C#N)nc21`, 45.1% (active).
As for `N#C/C(=C/c1ccc(N2CCOCC2)o1)C(=O)N1CCOCC1`, the figure is 184% (active); as for `Oc1ccc(/C=N/Nc2nc(-c3ccccc3F)nc3ccccc23)c(O)c1`, 29.1% (active); as for `CSC1=N/C(=C\C=C\c2cccs2)C(=O)S1`, 52.8% (active).
As for `Cc1ccc(CSCC2Nc3ccc(C(=O)N4CCN(c5ccc(F)cc5)CC4)cc3NC2=O)cc1` (stereo not given), the inhibition was 16.1% (inactive).
As for `Cc1cc(/C=N/Nc2ccc([N+](=O)[O-])cn2)c(C)n1-c1cccc(C(=O)O)c1`, the inhibition is 54.5% (active).
As to `Cc1cc(/C=C2/SC(=O)N(CC(=O)N3CCCC3)C2=O)ccc1N1CCOCC1`, the inhibition is 63.5% (active).
For `Cc1cccc(NC(=O)c2ccc(COc3ccccc3[N+](=O)[O-])o2)n1`, the inhibition is 7.02% (inactive).
For the compound `CN1C(=O)/C(=C\c2ccc(-c3ccccc3)o2)SC1=S`, the inhibition was 79.6% (active).
As for `CC1=CC2=NC(=O)/C(=C/c3coc4ccccc4c3=O)C(=N)N2O1`, the figure is 34% (active); as for `CCN1/C(=C/c2ccc3ccc(C)cc3[n+]2CC)Sc2ccccc21`, 44.2% (active); as for `O=C(C[n+]1cc(Br)cc2ccccc21)c1ccc(F)cc1`, 37.5% (active).
Regarding `Cn1ccc(=NC=C(C#N)C#N)c2ccccc21`, the inhibition is 25.4% (active).
As for `CS(=O)(=O)c1ccc2c(c1)SC1=NC(=O)/C(=C/c3ccco3)C(=N)N12`, the inhibition was 44.3% (active).
In the case of `COc1ccc(C2=NN(C(=O)c3ccccc3C(=O)O)C(c3ccccc3O)C2)cc1` (stereo not given), the inhibition is 26.3% (active).
For the compound `NNC(=O)c1oc2nc(-c3ccccc3)cc(-c3ccco3)c2c1N`, the inhibition was 31.5% (active).
For the compound `CC(=O)c1cc(NC(=O)c2ccccc2)c(=O)oc1/C=C/N(C)C`, the inhibition was 118% (active).
As for `CCOc1ccc(-n2c(O)c(/C=N/c3ccnn3Cc3ccncc3)c3ccccc3c2=O)cc1`, the figure is 80.4% (active).
Regarding `C[n+]1ccc(/C=C/c2c[nH]c3ccccc23)cc1`, the inhibition was 56.5% (active).
As to `Cc1ccc(N=C2NC(=O)/C(=C/C=C/c3ccco3)S2)cc1C`, the inhibition was 23.8% (inactive).
For `CC(C)c1ccc(Nc2nnc(SCC(=O)c3nnc(-c4ccccc4)o3)s2)cc1`, the inhibition was 21.4% (inactive).
